# Experimental data as given in PubChem BioAssay (NCATS).
# Results filed as inconclusive are left out. Activity calls are given as the source filed them. Calls follow the shape of the dose curve; as a rule, active = well fitted cell-killing curve with a large enough effect; inconclusive = small, poorly fitted or top-dose-only effect, or effect the other way; inactive = no such curve, though single readings can be large or run the other way.
# Assay: qHTS of pediatric cancer cell lines to identify multiple opportunities for drug repurposing: Confirmatory screen for SJ-GBM2 cells (AID 1347116);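 also: 48 hour compound exposure; nearly all actives have a fitted effect of over 60% in size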
# Details: SJ-GBM2 glioblastoma cells, viability; series mostly up to 45.9 µM
# Excerpt: Drug repurposing or repositioning has been offered as a strategy for drug development in oncology programs. This approach has special potential for childhood cancers and other rare or orphan diseases, where the expected return on new drug development has been a disincentive to pharmaceuticals.
# In this project we exploit the poly-pharmacology of drugs to discover new indications via phenotypic screening of a panel of 19 well-characterized cell lines derived from solid tumors seen in children and adolescents. The goal is to identify approved drugs with previously unrecognized anticancer properties that has the potential to reveal new mechanisms and biological processes involved in carcinogenesis or drug resistance. We employed a titration-based paradigm (quantitative high-throughput screening or qHTS), where all compounds were tested at multiple concentrations for their effect on cell viability. Concentration-response curves (CRCs) were derived directly from the primary screen, and both potency and efficacy values were used to identify compounds with robust bioactivity profiles. We screened the NIH Chemical Genomics Center (NCGC) Pharmaceutical Collection (NPC) and Mechanism Interrogation Plate (MIPE) small molecule collections of approved and investigational compounds against these cell lines; and measured metabolically active cells after 48 hours of compound treatment as a proxy for cell viability.
# Assay Submitter: Nathalia J. Martinez, National Center for Advancing Translational Sciences, National Institutes of Health, Rockville, MD, USA; email: natalia.martinez@nih.gov
# [1] Shen, M et al. Quantitative high-throughput phenotypic screening of pediatric cancer cell lines identifies multiple opportunities for drug repurposing. Oncotarget 2017 Dec 19;9(4):4758-4772. PMID 29435139.
# The cells were obtained from University of North Carolina (UNC), Pediatric Preclinical Testing Program (PPT), and Coriell Institute (CI).
# qHTS cell viability assay:
# Cells were assayed in growth media at a density of 500-1,000 cells/well. Five microliters of cells were dispensed into 1,536-well, white, solid-bottom, TC-treated plates (Greiner Bio One) using a multidrop dispenser and incubated at 37 degrees C, 5% CO2, under a humidified atmosphere for 5 hours. Twenty-three nanoliters of compounds and controls (neutral control DMSO or positive control bortezomib at final concentration of 2.3 µM) were subsequently transferred by Kalypsys pintool. For primary screens, the MIPE collection was tested at 11-point dilutions (final concentrations range from 0.78 nM to 46 µM) and the NPC collection at 8-point dilutions (final concentrations range from 0.59 nM to 46 µM). Compounds tested in follow-up screens were assayed at 11-point dilutions. Cells were incubated for 48 hours, followed by addition of 3 uL of CellTiter-Glo (Promega). After a 15 min incubation at room temperature, samples were analyzed for luminescence intensity using a ViewLux High-throughput CCD imager equipped with clear filters.
# Potency is read from the fitted curve at half-maximal effect.
SMILES,"activity change, negative = cytotoxic",Potency
CCN[C@@H]1C[C@H](N)[C@@H](OC2OC(CN)=CCC2N)[C@H](O)[C@H]1O[C@H]1OC[C@](C)(O)[C@H](NC)[C@H]1O (some centres not stated),5.75% [at 0.556 µM] (inactive),
COc1ccc(C(=O)c2ccccc2)c(O)c1,,inactive
CCN1/C(=C/C=C/c2sc3ccccc3[n+]2CC)Sc2ccccc21,,2040 nM (active)
O=[N+]([O-])c1ccc(/C=N\O)o1,,928 nM (active)
C[C@H]1O[C@@H](O[C@H]2CC[C@@]3(C)[C@H](CC[C@@H]4[C@@H]3C[C@@H](O)[C@]3(C)[C@@H](C5=CC(=O)OC5)CC[C@]43O)C2)C[C@H](O)[C@@H]1O[C@H]1C[C@H](O)[C@H](O[C@H]2C[C@H](O)[C@H](O[C@@H]3O[C@H](CO)[C@@H](O)[C@H](O)[C@H]3O)[C@@H](C)O2)[C@@H](C)O1,,465 nM (active)
C[C@@]12C(=O)OC(=O)[C@]1(C)C1CCC2O1,,8270 nM (active)
CCCCCCCCCCCCOCCOCCOCCOCCOCCOCCOCCOCCOCCO,,inactive
O=C(CCCN1CC=C(n2c(=O)[nH]c3ccccc32)CC1)c1ccc(F)cc1,,inactive
Nc1nc(Cl)nc2c1ncn2[C@@H]1O[C@H](CO)[C@@H](O)[C@@H]1F,,233 nM (active)
O=C(Oc1cccc2cccnc12)c1ccccc1,,inactive
CCCCCCCCCCC[C@@H](C[C@@H]1OC(=O)[C@H]1CCCCCC)OC(=O)[C@H](CC(C)C)NC=O,,inactive
NC(N)=NN=C(/C=C/c1ccc([N+](=O)[O-])o1)/C=C/c1ccc([N+](=O)[O-])o1,,2930 nM (active)
